Consider 13 compounds from PubChem BioAssay (NCI).

SMILES strings stand for the structures. This is part of a sample that, as a whole, favours compounds with a hit. Of some 83,000 tested, about 20% had one in any assay.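 Percent growth is the endpoint: 0 to 100 indicates growth inhibition (40 means 60% inhibition), 0 means no net growth, and negative values indicate cell death.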 Values without a mark were called inactive. Activity calls are given as the source filed them. The calls were made as follows: active = growth percent below 10; inactive = the rest.

What all share (test): NCI-60 one-dose screen, 48 h (100 = growth as untreated, 0 = no growth, -100 = all killed)
The test system of one assay is DU-145 prostate. The note with it: 10 µM unless noted.
For the next assay, the system named is K-562 leukemia. The note with it: 10 µM unless noted.
Another assay concerns MALME-3M melanoma. Conditions: 10 µM unless noted.
In the next assay the test system is MDA-MB-231 breast. The note with it: 10 µM unless noted.
The subject of a further assay is RXF 393 renal. The note with it: 10 µM unless noted.
The next assay relates to SF-268 CNS. The note with it: 10 µM unless noted.
A further assay deals with SF-295 CNS. The note with it: 10 µM unless noted.
The subject of another assay is SF-539 CNS. The note with it: 10 µM unless noted.
The test system of the next assay is UACC-257 melanoma. Conditions: 10 µM.
The subject of the next assay is M14 melanoma. The note with it: 10 µM unless noted.

`O=C(Nc1cc(F)cc2cccnc12)c1cnc(N2CCOCC2)cn1`: the growth in the assay with DU-145 prostate is 68.5%; with K-562 leukemia it was 22.7%; with MALME-3M melanoma it was 53.6%; in the assay with MDA-MB-231 breast, 54.7%; in the assay on RXF 393 renal, 59.8%; in the assay with SF-268 CNS it was 94.3%. Besides, the growth in the assay on SF-295 CNS is 97.4%; in the assay on SF-539 CNS it was 87.6%; with UACC-257 melanoma it was 30.6%; in the assay on M14 melanoma it was 70.6%.

For the compound `COc1ccc(C2C(C#N)=C(N)Oc3c2sc2ccc(C)cc32)cc1` (stereo not given), the growth with DU-145 prostate was 36.3%; with K-562 leukemia it was 18.2%; with MALME-3M melanoma, 50%; in the assay with MDA-MB-231 breast it was 42.2%; in the assay with RXF 393 renal it was -7.62% (active); in the assay with SF-268 CNS, 44.7%. The growth with SF-295 CNS is 9.1% (active); in the assay on SF-539 CNS, 21%; in the assay with UACC-257 melanoma, 57.1%; with M14 melanoma, 20.9%.

Regarding `CC(C)SC1=NC(=C(C(=N1)NC2=ClC=CC=C2)C#N)C3=CC=CC=C3`, the growth with DU-145 prostate is 81.2%; in the assay on K-562 leukemia, 59.6%; with MALME-3M melanoma, 65.4%; in the assay with MDA-MB-231 breast it was 78.9%; in the assay with RXF 393 renal, 69.3%; in the assay with SF-268 CNS, 78.4%. For the same compound, the growth in the assay on SF-295 CNS is 52.8%; in the assay on SF-539 CNS it was 44.9%; in the assay on UACC-257 melanoma, 100%; with M14 melanoma, 89.1%.

On to `CCN1C(=O)N(CC)C2C1NN=C1SC(c3ccccc3)=CC(=O)N12` (stereo not given), for which the growth in the assay with DU-145 prostate is 26%; in the assay with K-562 leukemia, 11.7%; in the assay with MALME-3M melanoma, 46.7%; in the assay on MDA-MB-231 breast, 38.8%; with RXF 393 renal it was -11.1% (active); in the assay with SF-268 CNS, 62.4%. Besides, the growth in the assay on SF-295 CNS is 11.1%; in the assay with SF-539 CNS, -8.38% (active); in the assay on UACC-257 melanoma, 63.6%; in the assay on M14 melanoma, 5.39% (active).

As to `O=C(C[n+]1ccnc2ccccc21)c1ccc(O)c(O)c1`, the growth with DU-145 prostate is 47.3%; in the assay with K-562 leukemia it was 16.6%; in the assay with MALME-3M melanoma, 54.7%; in the assay with MDA-MB-231 breast, 55.3%; in the assay on RXF 393 renal, 17%; in the assay on SF-268 CNS it was 85.7%. Also, the growth was 87.5% in the assay with SF-295 CNS, 53.1% in the assay with SF-539 CNS, 57.8% with UACC-257 melanoma and 61.3% in the assay with M14 melanoma.

In the case of `O=C(CN1C(=O)CSC1=O)Nc1ccc(C(=O)/C=C/c2cc3ccccc3nc2Cl)cc1`, the growth is 90.3% with DU-145 prostate; 37.2% with K-562 leukemia; 91.8% with MALME-3M melanoma; 90.4% in the assay with MDA-MB-231 breast; 17.6% in the assay on RXF 393 renal; 78.8% in the assay with SF-268 CNS. The growth with SF-295 CNS is 77%; with SF-539 CNS, 79.1%; in the assay on UACC-257 melanoma, 75.3%; with M14 melanoma, 83.7%.

With `CC1CCc2c(sc3nc(SCC(=O)N/N=C/c4ccc(Cl)cc4)n(-c4ccccc4)c(=O)c23)C1` (stereo not given), the growth with DU-145 prostate was 97.8%; in the assay with K-562 leukemia it was 100%; in the assay on MALME-3M melanoma it was 99%; with MDA-MB-231 breast, 89.5%; in the assay on RXF 393 renal, -2.72% (active); with SF-268 CNS, 81.6%. Besides, the growth is 95.2% with SF-295 CNS, 90% with SF-539 CNS, 102% with UACC-257 melanoma and 102% with M14 melanoma.

With `Oc1ccc(CSc2nnc(-c3ccncc3)n2-c2ccccc2)c2cccnc12`, the growth in the assay on DU-145 prostate is 28.2%; with K-562 leukemia, 18.4%; with MALME-3M melanoma, 31.8%; with MDA-MB-231 breast it was 30.7%; in the assay on RXF 393 renal, 23.6%; with SF-268 CNS, 23.1%. The growth in the assay on SF-295 CNS was 4.58% (active); with SF-539 CNS, 21.1%; in the assay on UACC-257 melanoma, 10.7%; with M14 melanoma, 23.1%.

In the case of `CN1CCN(Cc2ccc(NC(=O)c3cncc(C#Cc4cnc5ccc(NC6CCOCC6)nn45)c3)cc2C(F)(F)F)CC1`, the growth in the assay on DU-145 prostate is -95.2% (active); with K-562 leukemia, -12.8% (active); in the assay with MALME-3M melanoma it was -86.5% (active); with MDA-MB-231 breast, -71.9% (active); in the assay on RXF 393 renal, -93.8% (active); in the assay with SF-268 CNS, -47.5% (active). Besides, the growth in the assay on SF-295 CNS is -85.2% (active); in the assay on SF-539 CNS it was -92.1% (active); in the assay on UACC-257 melanoma, -13.9% (active); with M14 melanoma, -97.2% (active).

Regarding `CC(=O)Nc1ccc(NC(=O)Nc2cccc(-c3nc(-c4ccc(NC(=O)c5cccnc5)cc4Cl)no3)c2)cc1C(F)(F)F`, the growth is -13.9% (active) with DU-145 prostate; -1.38% (active) in the assay with K-562 leukemia; -84.9% (active) with MALME-3M melanoma; -60.3% (active) in the assay on MDA-MB-231 breast; -79.5% (active) in the assay with RXF 393 renal; -33.1% (active) in the assay on SF-268 CNS. Moreover, the growth was -69.6% (active) in the assay on SF-295 CNS, -87.6% (active) in the assay with SF-539 CNS, -43.7% (active) in the assay on UACC-257 melanoma and -58.7% (active) in the assay on M14 melanoma.

Consider `CC(=O)Nc1ccc(C)c(Nc2cc(-c3ccc(-n4cccn4)cc3)[nH]n2)c1`, for which the growth in the assay on DU-145 prostate was 81.5%; in the assay on K-562 leukemia, 19%; with MALME-3M melanoma, 73.6%; with MDA-MB-231 breast, 82.8%; in the assay with RXF 393 renal, 52.8%; with SF-268 CNS it was 60.6%. Also, the growth in the assay with SF-295 CNS is 46.1%; in the assay on SF-539 CNS, 41.3%; in the assay with UACC-257 melanoma, 64.4%; in the assay on M14 melanoma it was 19.2%.

Take `CCOC(=O)c1nn(-c2ccccc2)c(=O)c2c(N)c(C#N)c(-c3cccs3)cc12`: the growth in the assay on DU-145 prostate was 88.3%; in the assay on K-562 leukemia, 87.5%; in the assay on MALME-3M melanoma it was 88.4%; in the assay with MDA-MB-231 breast it was 76.5%; in the assay on RXF 393 renal, 59.9%; in the assay on SF-268 CNS, 85.5%. The growth in the assay with SF-295 CNS is 64.4%; in the assay with SF-539 CNS, 57.2%; with UACC-257 melanoma, 93.5%; in the assay on M14 melanoma, 94.4%.

As to `O=C(Nc1cccc(-c2nc(-c3ccc(NC(=O)c4cccs4)cc3Cl)no2)c1)Nc1ccc(NC(=O)C2CC2)c(C(F)(F)F)c1`, the growth in the assay with DU-145 prostate is -13.4% (active); in the assay with K-562 leukemia, -11.1% (active); with MALME-3M melanoma it was -80.6% (active); in the assay on MDA-MB-231 breast, -58.2% (active); with RXF 393 renal, -83.7% (active); in the assay with SF-268 CNS it was -33.8% (active). Also, the growth in the assay with SF-295 CNS was -63.1% (active); in the assay on SF-539 CNS it was -85.4% (active); with UACC-257 melanoma, -32.2% (active); with M14 melanoma it was -41.1% (active).
